Source: PubChem BioAssay AID588590 (National Center for Advancing Translational Sciences (NCATS), 2011)
Values joined by “and” are separate entries in the source; they are usually repeats but may differ in a detail not shown here. Identical values can stand only once. In all, about 390,000 compounds went through this assay and about 4,000 (1%) were called active. Another 7% or so got no clear call; they are omitted. Calls follow the shape of the dose curve; as a rule, active = well fitted inhibition curve with a large enough effect; inconclusive = small, poorly fitted or top-dose-only effect, or another doubt; inactive = no such curve, though single readings can be large or run the other way. Many of the other results were omitted from the sample, so actives are more common in it than they were.

What follows are compounds tested against DNA polymerase iota (Homo sapiens) (UniProt Q9UNA4) (assay: qHTS for Inhibitors of Polymerase Iota). Conditions: Pol iota fluorescent replication assay, 10 min; series mostly up to 115 µM.
How it was run: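 Pol iota at 10 nM preincubated 15 min with compounds at room temperature; reaction started with fluorescent substrate, 50 nM final. Fluorescence read kinetically at 0 and 10 min; buffer-only wells as negative control.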
Potency is read from the fitted curve at half-maximal effect.

Chain of DNA polymerase iota (Homo sapiens) (Q9UNA4 whole entry, looked up): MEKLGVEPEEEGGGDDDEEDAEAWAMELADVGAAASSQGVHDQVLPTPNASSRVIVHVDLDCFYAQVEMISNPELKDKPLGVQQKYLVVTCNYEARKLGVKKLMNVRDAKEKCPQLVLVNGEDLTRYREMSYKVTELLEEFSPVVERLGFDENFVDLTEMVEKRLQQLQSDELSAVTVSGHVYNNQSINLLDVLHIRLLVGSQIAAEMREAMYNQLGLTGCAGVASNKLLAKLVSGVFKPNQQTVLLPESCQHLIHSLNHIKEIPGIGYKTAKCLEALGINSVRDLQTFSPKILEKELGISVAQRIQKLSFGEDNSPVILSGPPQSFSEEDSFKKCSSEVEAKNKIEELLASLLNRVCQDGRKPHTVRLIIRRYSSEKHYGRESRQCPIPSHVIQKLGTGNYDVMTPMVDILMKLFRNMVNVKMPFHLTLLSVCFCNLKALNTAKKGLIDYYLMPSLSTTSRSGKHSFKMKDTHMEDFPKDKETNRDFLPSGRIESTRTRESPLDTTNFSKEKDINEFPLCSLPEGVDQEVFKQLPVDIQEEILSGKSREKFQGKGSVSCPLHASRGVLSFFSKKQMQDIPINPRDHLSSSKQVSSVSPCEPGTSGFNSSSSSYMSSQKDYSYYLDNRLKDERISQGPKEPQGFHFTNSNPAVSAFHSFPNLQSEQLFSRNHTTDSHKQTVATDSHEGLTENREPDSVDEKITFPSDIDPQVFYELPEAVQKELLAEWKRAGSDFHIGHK

Potency, inactive:
O=C(OCc1cc(=O)n2nc(C3CC3)sc2n1)c1ccccc1Cl, Fc1ccc(CN2CCc3nc(Nc4ccccc4)ncc3C2)cc1F, CCOc1ccccc1-c1cc(C(=O)N2CCOCC2)c2ccccc2n1, COc1ccc(NC(=O)CN2C(=O)C(c3ccccc3)=NC23CCCCCC3)cc1OC, COc1cccc(Cn2c(SCc3ccc(C(=O)N4CCCCC4)cc3)nc3ccncc32)c1, CCC(C)(C)NC(=O)c1cc([N+](=O)[O-])ccc1N1CCCCC1, CN1CCN(/N=C2/C(=O)Nc3ccc([N+](=O)[O-])cc32)CC1, Cc1cc[n+](C2CCCCC2)cc1, Cc1ccc(CN(C(=O)c2ccccc2[N+](=O)[O-])c2ccccn2)cc1, CC1CCN(c2ccc([N+](=O)[O-])cc2C(N)=O)CC1, O=C(NCCc1ccccn1)c1ccc(COc2ccccc2)o1, O=C(NC(=S)Nc1cc(C(F)(F)F)ccc1N1CCOCC1)c1ccc(-c2cccc(Cl)c2)o1, Cc1ccccc1N/N=C/c1ccc(N2CCOCC2)cc1, Cc1oc2c(c1C(=O)N1CCOCC1)C(=O)c1ccccc1C2=O, COc1cccc(C(=O)Nc2ccc3oc(-c4ccc5ccccc5c4)nc3c2)c1, COc1ccc(NC(=O)CCCc2nnc3n(CCC(C)C)c(=O)c4sccc4n23)c(OC)c1, Cc1ccc(C(=O)N2CCc3cc(CNC(=O)c4ccc(Br)cc4)ccc32)cc1, Cc1cccc(C(=O)Nc2ccc(S(=O)(=O)N3CCCCC3c3cccnc3)cc2)c1 (centres undefined), CSc1ccc(CCNC(=O)c2cnn(-c3ccccc3)c2-n2cccc2)cc1, Cc1c(C)n(Cc2ccc(Cl)cc2)c2ccc(C(=O)N3CCN(c4ccccc4F)CC3)cc12, CC(C)(C(=O)NO)c1ccccc1, COc1ccc(Cl)cc1-n1c(CCC(=O)O)ccc1-c1ccc(C)cc1, COc1ccc(CCn2c3c(c(=O)[nH]c2=S)CN(C(C)C)CN3)cc1OC, OC(Cc1ccc2ccccc2n1)c1ccc(Cl)c(Cl)c1 (centres undefined), Cc1ccc(NC(=O)Cn2nnc3sc4c(c3c2=O)CCC(C)C4)cc1 (centres undefined), COc1ccc(N2CCN(S(=O)(=O)c3ccc4c(c3)NC(=O)C(C)C(=O)N4)CC2)cc1 (centres undefined), Cc1cccc(-c2nnc(SC(C)C(=O)Nc3ccccc3)n2C)c1 (centres undefined), CC(=O)Nc1ccc(S(=O)(=O)NC2(C(F)(F)F)C(=O)Nc3c2c(=O)[nH]c(=O)n3Cc2ccccc2)cc1 (centres undefined), CC(C)(C)n1ncc2c(=O)n(Cc3c(Cl)cccc3Br)cnc21, Cc1ccccc1NC(=O)CN1C(=O)C(C)(C)c2ccccc21, CCC(=O)N1CCc2cc(Br)cc(S(=O)(=O)CCC(=O)N3CCN(c4ccc(F)cc4)CC3)c21, CC1(C)CC(=O)c2cc(C(=O)NCc3ccccc3)c(=O)[nH]c2C1, Cc1c(Cl)cccc1NC(=O)N1CCN(C(=O)c2nsc3ccccc23)CC1, CN(C(=O)CN1C(=O)/C(=C/c2ccc(Cl)cc2)SC1=S)C1CCS(=O)(=O)C1 (centres undefined), Cc1ccc(Nc2nnc(-c3ccc(C)c(S(=O)(=O)N4CCCCC4)c3)c3ccccc23)cc1, O=C(CCNC(=O)c1ccccc1Cl)NN=Cc1ccco1, Cc1ccc(Cn2c(=O)n(-c3ccc(C)cc3)c(=O)c3c2c2cc(C)ccc2n3C)cc1, O=C(Nc1c(-c2ccc(F)cc2)nc2ccccn12)c1cccc(F)c1, Cc1ccc(C)c(NC(=O)C2Cc3ccccc3CN2C(=O)OCc2ccccc2)c1 (centres undefined), Cc1cc(F)ccc1NS(=O)(=O)c1ccc(-n2cccn2)cc1, COc1ccc(CN(C)C(=O)c2cc(-c3ccc(C)cc3C)nc3ccccc23)c(OC)c1OC, Cc1nn2c(=O)cc(COC(=O)c3ccccc3NC(=O)COc3ccccc3C)nc2s1, O=S(=O)(Nc1cccc2cccnc12)c1cccc2cccnc12, O=[N+]([O-])c1cc(-c2nc(-c3ccccc3)no2)ccc1NCc1ccco1, COc1ccc(S(=O)(=O)N(CC(=O)NCc2ccco2)c2ccc(F)cc2)cc1, CSc1cccc(NC(=O)CN2C(=O)CCc3cc(S(=O)(=O)N4CCCCC4)ccc32)c1, CCN(C(=O)COC(=O)CCOc1cccc(C)c1)c1c(N)n(Cc2ccccc2)c(=O)[nH]c1=O, O=C(CN1C(=O)CCn2nc(-c3ccccc3)cc21)NCc1ccccc1, Oc1ccccc1-c1nc2ccc(Cl)cn2c1Nc1ccc2c(c1)OCCO2, CC1CCC(N2CC(=O)N(CCC3=CCCCC3)C(c3ccc(F)cc3)C2=O)CC1 (centres undefined), Cc1cccn2c(=O)c3cc(C(=O)NC(C)c4ccccc4)c(=N)n(CCCO)c3nc12 (centres undefined), COc1cc2nc(N3CCCN(C)CC3)nc(NC(C)C)c2cc1OC, COc1ccccc1-c1ccnc2[nH]n(-c3ccccc3)c(=O)c12, CCCOc1ccc(C2c3c(-c4ccccc4O)n[nH]c3C(=O)N2Cc2cccnc2)cc1 (centres undefined), CCCSc1ncccc1C(=O)O, O=C(Cc1ccccc1)Nc1sc2c(c1C(=O)Nc1ccc(Br)cc1)CCC2, O=C(CSc1ccccc1)Nc1cccc(S(=O)(=O)N2CCOCC2)c1, Cc1ccc(Cn2cnc3c(cnn3C(C)(C)C)c2=O)c(F)c1, CC(=O)c1ccc(S(=O)(=O)N2CCC3(CC2)OCCO3)cc1, COc1ccc(-c2ccnc(SCC(=O)N3CCOCC3)n2)cc1, ClC/C=C/C[n+]1ccccc1Cl, O=C(NCCCN1CCN(c2cccc(Cl)c2)CC1)c1nnc(Cc2ccc(F)cc2Cl)o1, COC(=O)c1ccccc1NC(=O)Cn1c(=O)n(-c2cccc(C(F)(F)F)c2)c(=O)c2c(C)c(C)sc21, COC(=O)CN1C(=O)N/C(=C/c2ccc(OC)c(C)c2OC)C1=O, O=C(Nc1ccccc1)N(Cc1cccnc1)Cc1ccco1, COC(=O)C1=C(c2ccccc2)c2ccccc2S(=O)(=O)N1CC(=O)Nc1ccccc1C(F)(F)F, O=C(NCc1ccccc1)c1cc(-c2cccc(Cl)c2)on1, CCc1ccc(NC(=O)CN2C(=O)CCSc3ccc(S(=O)(=O)N4CCCC4)cc32)cc1, Cc1ccsc1-c1cc(C(=O)O)c2c(ccc3ccccc32)n1, CCOC(=O)CSC1=Nc2ccccc2C2=NC(CCC(=O)NCc3ccc(F)cc3)C(=O)N12 (centres undefined), COc1ccc(-c2c(C)c3ccc(O)c(CN4CCN(C)CC4)c3oc2=O)cc1OC, COc1ccc(OC)c(NC(=O)CN2CCCN(Cc3cc(C)ccc3C)S2(=O)=O)c1, COc1ccc(N2CCN(Cc3nc4c(c(=O)[nH]c(=O)n4C)n3Cc3ccc(Cl)cc3)CC2)cc1, CC(=O)c1cc(NC(=O)c2ccccc2)c(=O)oc1/C=C/N(C)C

Potency, active:
COc1cccc(CNC(=O)c2ccc3c(Cl)c4c(nc3c2)CCCC4)c1 89.1 µM, COc1cccc2c1C(=O)c1c(O)c3c(c(O)c1C2=O)CC(O)(C(C)=NNC(=O)c1ccc(Cl)c(Cl)c1)CC3OC1CC(N)C(O)C(C)O1 (centres undefined) 50.1 µM, CCOc1cccc2c1N[C@@H](c1ccc(C(=O)O)cc1)[C@H]1CC=C[C@@H]21 5.62 µM, CSC1=N/C(=C\C=C\c2cccs2)C(=O)S1 15.8 µM, O=C1COc2c1ccc(O)c2O 17.8 µM, CCc1ccc(N2CC(C(=O)NC3=NCCS3)CC2=O)cc1 (centres undefined) 89.1 µM, CC(=O)Nc1c2c(nn1-c1cccc(C)c1)CSC2 50.1 µM, COc1ccc(Cl)cc1NC(=O)CCS(=O)(=O)c1ccc(Br)cc1 56.2 µM, CC(C)c1ccc(Nc2nnc(SCC(=O)c3nnc(-c4ccccc4)o3)s2)cc1 22.4 µM, CO/N=C(\C(=O)N[C@@H]1C(=O)N2C(C(=O)O)=C(COC(C)=O)CS[C@H]12)c1csc(N)n1 (stereo in doubt) 20 µM and 17.8 µM and 11.2 µM, C1=C(N2CCOCC2)/C(=C/c2nc3ccccc3[nH]2)CC1 14.1 µM, Cc1c(CC(=O)N2CCN(C(=O)C3COc4ccccc4O3)CC2)c(=O)oc2c(O)c(O)ccc12 (centres undefined) 3.16 µM, O=C(O)C1CCN(c2ccc([N+](=O)[O-])cc2[N+](=O)[O-])CC1 20 µM, O=C(/C=C/c1ccco1)NC(=S)Nc1ccccc1Br 25.1 µM, Cc1cc(/C=N/Nc2ccc([N+](=O)[O-])cn2)c(C)n1-c1cccc(C(=O)O)c1 28.2 µM, O=C(COc1ccc(-n2cnnn2)cc1)Nc1ccccc1Cl 79.4 µM, Cc1ccc(NC(=O)COc2ccc(/C=N\NC(=O)c3cccnc3)cc2)cc1C 22.4 µM, O=c1nc2s/c(=C\c3ccco3)c(=O)n2nc1Cc1ccccc1 7.94 µM, Cc1cc(-c2n[nH]c(=S)n2/N=C/c2ccco2)n[nH]1 44.7 µM, Cc1nc(C)c(C(=O)N(c2ccc(C)c(C)c2)C(C(=O)NCc2ccco2)c2ccccc2)s1 (centres undefined) 79.4 µM
